# HCV inhibitor: blocks hepatitis C virus | Huh7.5.1 HCVcc-Cre infection, luciferase reporter, 44 h | Potency, µM (doses to about 41.8 µM), inactives show top-dose activity change, negative = inhibition, usual class: inhibitors | 340,000 compounds, 3.4% hits | AID 651820; note: % is set by controls: 0 for no effect and ±100 for the full control effect
#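 A cell-based infection assay in which seeded cells (1,000 per well) receive test compound after 4 h, are inoculated with HCVcc-Cre at approximately 0.5 moi, and are incubated 44 h before luminescence detection.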
# VACV Venus inh: vaccinia inhibition (Venus reporter); Vaccinia virus Venus reporter expression, fluorescence; AID 720580; Potency, µM (titrated, usually from 36.5 µM), for inactives: at the top dose activity change, negative = inhibition, actives largely listed as inhibitors; 330,000 compounds, 0.46% hits; calls by dose curve; tested in A549 cells; note: % is set by controls: 0 for no effect and ±100 for the full control effect; nearly all actives have a fitted effect of over 30% in size
# Pf growth 48h: inhibits P. falciparum growth in the first generation, 48 h | Potency, µM (doses to about 28.7 µM), inactives show top-dose activity change, negative = inhibition, actives largely listed as inhibitors | AID 504832 | 310,000 compounds, 5.9% hits | P. falciparum luciferase growth in erythrocytes, 48 h; note: % is set by controls: 0 for no effect and ±100 for the full control effect
#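 Erythrocytes infected with P. falciparum carrying an integrated firefly luciferase reporter (2% hematocrit, 0.1% parasitemia final) were exposed to compounds in RPMI 1640 with 0.5% Albumax at 37 C, 5% CO2. Growth inhibition was scored as reduced luminescence.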
# VACV mCherry inh: vaccinia inhibition (mCherry reporter); Vaccinia virus mCherry reporter infection, fluorescence; 310,000 compounds, 0.63% hits; Potency, µM (doses to about 36.5 µM), without a hit: at the highest dose activity change, negative = inhibition, actives largely listed as inhibitors; calls by dose curve; tested in A549 cells; note: % is set by controls: 0 for no effect and ±100 for the full control effect; nearly all actives have a fitted effect of over 35% in size
# Pf growth 96h: inhibits malaria parasite growth, 96 h. Potency, µM (doses to about 28.7 µM), inactives show top-dose activity change, negative = inhibition, actives largely listed as inhibitors. P. falciparum luciferase reporter growth, 96 h. 320,000 compounds, 6.9% hits; note: % is set by controls: 0 for no effect and ±100 for the full control effect
#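 Delayed-death screen, second-generation endpoint: infected erythrocytes, 2% hematocrit, 0.05% parasitemia final; 96 hours at 37 C, 5% CO2; luciferase detection reagent; luminescence decrease equals reduced growth.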
# NS1 function inh: blocks influenza NS1 protein function | 270,000 compounds, 0.4% hits | Potency, µM (top dose mostly 46.1 µM), without a hit: at the top dose activity, positive = more growth | AID 2326; calls by dose curve; note: actives are rising curves; nearly all actives have a fitted effect of over 50% in size
#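 In this qHTS, NS1 from influenza A is expressed in budding yeast, where it slows growth. Cells are switched from glucose to 2% galactose medium (pH 6.0, -URA), treated with compound, and growth recovery is read at OD600.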
# The depositor's hits bear a star; i = inactive; ? = inconclusive; · = no result shown; ! = repeats disagree; [ ] = remark or other dose. Hits are enriched below; roughly 11% of the tested compounds scored in any of these assays. Unless noted, calls come from the whole dose curve; as a rule, active = well fitted inhibition curve with a large enough effect; inconclusive = small, poorly fitted or top-dose-only effect, or another doubt; inactive = no such curve, though single readings can be large or run the other way. Potency is the fitted concentration of half-maximal effect.
SMILES,HCV inhibitor,VACV Venus inh,Pf growth 48h,VACV mCherry inh,Pf growth 96h,NS1 function inh
COc1cnn(-c2cc(Oc3ccc(C)cc3)ncn2)c(=O)c1Cl,11%,7%,·,·,-3%,-8%
CCN1CCN(CC(=O)N2N=C(c3cccs3)CC2c2ccc(OC)c(OC)c2)C(=O)C1=O (configuration not stated),-27%,-1%,?,i,?,·
COc1ccc(NC(=O)CSc2nc3c(c(=O)n(C)c(=O)n3C)n2C)c(OC)c1,17%,-16%,-17%,-13%,-18%,?
CC(O)Cc1cn([C@@H](CCCCNC(=O)OC(C)(C)C)C(=O)N2CCN(C(=O)OC(C)(C)C)CC2)nn1 (some centres not stated),?,-7%,1%,i,5%,0%
CCOc1ccc2c(c1)sc(N)[n+]2Cc1cc(C)cc2cccnc12,?,-25%,9.3µM*,?,1.9µM*,-24%
COc1ccc(CCNC(=O)CC(c2ccccc2)c2cc(C)ccc2O)cc1OC (configuration not stated),10µM*,·,?,·,1%,-5%
Cc1ccc(N(Cc2ccco2)C(=O)c2ccc(N3CCCCC3)c([N+](=O)[O-])c2)cc1,?,·,0%,·,12µM*,26%
O=C(Nc1ccc(OCC(F)(F)C(F)F)c(C(F)(F)F)c1)c1ccccc1,10µM*,?,·,-25%,·,·
Cc1nc(SCC(=O)Nc2cccc(Cl)c2)n[nH]1,8%,-16%,13%,-8%[1.46 µM],-9%,-12%
O=C(NNc1c2ccccc2nc2ccccc12)c1ccccc1O,8.9µM*,-29%,?,?,10µM*,-7%
C=C1CC2C(CC[C@]3(C)C(=O)CCC23)[C@]2(C)C=CC(=O)C=C12 (some centres not stated),·,·,?,·,13µM*,·
COc1ccc(/C=C2\Sc3ccc(C(=O)N4CCN(Cc5ccccc5)CC4)cc3N(C)C2=O)cc1OC,3.5µM*,·,?,·,?,-1%
CCc1ccc(N=C2NC(=O)/C(=C/c3ccc(OCC(=O)O)cc3)S2)cc1,3%,·,-14%,·,-29%,10%
CCOC(=O)c1cn(CC)c2cc(Cl)c([N+](=O)[O-])cc2c1=O,9%,0%,13µM*,i,?,2%
COc1ccccc1N1CCN(CC(=O)Nc2ccccc2C(=O)NC(C)c2ccccc2)CC1 (configuration not stated),?,-6%,12µM*,-3%,?,·
Cc1c(N(C)S(=O)(=O)c2cccc(C(=O)NC(C)C)c2)c(=O)n(-c2ccccc2)n1C,-7%,2%,-69%,-11%,12µM*,24%
CC(C)=NN1C(c2nonc2N)=NOC1(C)C,2%,-9%,57%,i,32%,7%
Cc1ccc(/C=C/S(=O)(=O)NCc2ccc(F)cc2)cc1,2%,-11%,10µM*,-27%,?,·
O=C(COC(=O)c1cc(S(=O)(=O)N2CCOCC2)ccc1O)NCc1ccc2c(c1)OCO2,20%,-11%,?,-17%,-19%,·
Oc1[nH]c2ccc(Br)cc2c1N=NC(=S)N1CCOCC1,11µM*,·,0.83µM*,·,0.41µM*,-37%
COc1ccc2c(c1OC)C(=O)N(c1cccc(C)c1)C2,-19%,-14%,172%,-3%,-20%,-36%
CCn1cc(CNCc2cn(-c3ccccc3C)nc2-c2ccc(OC)c(F)c2)cn1,-23%,-8%,?,-9%,44%,1%
CCOC(=O)C1=C(N)n2c(s/c(=C/c3ccco3)c2=O)=C(C(=O)OC)C1c1ccco1 (configuration not stated),-29%,·,13µM*,·,?,?
CC1(C)CC(=O)c2c(nc(SCC(=O)Nc3nsc(-c4ccccc4)n3)c(C#N)c2-c2ccccc2)C1,?,-19%,?,-15%[1.46 µM],15µM*,?
COc1cc(NS(=O)(=O)c2ccc(NC(=S)NC(=O)c3cccs3)cc2)nc(OC)n1,13%,-12%,2%,i,-8%,?
SMILES,HCV inhibitor,VACV Venus inh,Pf growth 48h,VACV mCherry inh,Pf growth 96h,NS1 function inh
COc1ccc(-n2nc(C(=O)NCC(=O)Nc3cccc(Cl)c3)c3ccccc3c2=O)cc1,-26%,3%,9.3µM*,-12%,12µM*,?
CC12CCCCC1NS(=O)(=O)OC2 (configuration not stated),5%,-8%,-5%,i,?,5%
O=C(Nc1ccc(-c2nc3cccnc3s2)cc1)c1cccnc1Cl,6.3µM*,-27%,144%,11%,6%,0%
COc1ccc(NC(=O)c2cc3c(CO)cnc(C)c3oc2=Nc2cccc(F)c2)c(OC)c1,-7%,·,2%,·,?,2%
Cc1cc2cc(CNC(=O)Cc3ccc([N+](=O)[O-])cc3)ccc2[nH]1,?,·,-6%,·,?,·
CN(C)C(=O)Cn1c(SCC(=O)NCc2ccc3c(c2)OCO3)nc2ccccc21,-1%,-9%,2%,·,90%,5%
O=C(NOC(=O)c1cc(Br)ccc1Cl)c1cccs1,25%,-9%,20%,-10%,37%,-1%
COc1cccc(-n2cc(-c3ccc(F)cc3)[nH]c2=S)c1,?,·,-24%,·,-58%,-12%
CN/N=C(\Cc1nc2ccccc2[nH]1)c1ccc([N+](=O)[O-])cc1,-24%,·,?,·,?,0%
CCC(NC(=O)c1cc(COc2cncc(Cl)c2)on1)c1ccc(C)cc1 (configuration not stated),-22%,-5%,53%,-24%,5.2µM*,-39%
CCOc1ccccc1C1CC(=O)Nc2cc3c(cc21)OCCO3 (configuration not stated),?,·,·,·,-15%,-16%
CCCN1CCC(=O)N([C@H](COc2ccccc2)CC(C)C)CC1,22%,-11%,9%,-25%,-2%,-2%
COc1ccc(O)c(/C=N/NC(=O)c2ccc(OCc3cccc(Br)c3)cc2)c1,2.8µM*,·,1.7µM*,·,11%,2%
CCCc1cc(=O)oc2cc(C)cc(OCC(=O)NCc3ccncc3)c12,-10%,·,9.3µM*,·,8.3µM*,-1%
CCOC(=O)N1CCC(c2nc3ccccc3[nH]2)CC1,11%,-24%,·,-23%,9.3µM*,2%
COc1cc(NC(=O)C2=C(N3CCOCC3)/C(=C/c3ccc(Cl)cc3)CC2)cc(OC)c1OC,17%,-6%,-10%,i,1%,10%
CCCCOc1ccc(/C=N/NC(=O)c2csc(C)c2C)cc1,-4%,-26%,?,-17%,·,2%
O=C(c1cn(Cc2ccccc2)nc1-c1cccnc1)N1CCN(Cc2c(F)cccc2Cl)CC1,-23%,·,?,·,?,·
COc1ccccc1-c1nnc2sc(COc3ccc(Cl)cc3Cl)nn12,?,·,?,·,10µM*,-117%
